Bioassay records as filed in PubChem.
HCMV antiviral: qHTS Assay for inhibitors of the human cytomegalovirus (HCMV). HFF cells, HCMV-luciferase reporter, 72 h; hits give low values. activity change, negative = inhibition, % at 57.5 µM. hit rate 4.5% among 410,000. AID 1259415, 2018; in the data active means activity change below about -60%; inconclusive means no clear call, values can overlap the other calls; inactive means above about -39%; further: on the % scale 0 is the no-effect control and ±100 the full control effect
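HFF cells seeded 16 h at 37C, treated with compounds, infected with luciferase-reporter HCMV at MOI 1 PFU/cell; luciferase read at 72 h post infection, normalized to buffer-only and Salinomycin controls.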
Shiga toxin inh: A qHTS for Small Molecule Inhibitors of Shiga Toxin; AID 2315, 2010; inhibition, % at 38.7 µM; hit rate 9.2% among 290,000; Vero cells, Shiga toxin protein synthesis inhibition reporter; in the data active means inhibition mostly above about 28%, no sharp cut-off; inactive means mostly below about 43%; further: 0% is about no effect
Pf growth 48h: Primary qHTS for delayed death inhibitors of the malarial parasite plastid, 48 hour incubation | P. falciparum luciferase growth in erythrocytes, 48 h | Potency, µM (titrated, usually from 28.7 µM), inactives show at the top dose activity change, negative = inhibition, actives largely listed as inhibitors | hit rate 5.9% among 310,000; further: potency means the concentration at half of the fitted maximal effect; on the % scale 0 is the no-effect control and ±100 the full control effect
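In quantitative HTS format, infected erythrocytes bearing luciferase-reporter parasites were treated for a single generation at 37 C. Luminescence after adding detection reagent served as the growth measure.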
Pf growth 96h: Primary qHTS for delayed death inhibitors of the malarial parasite plastid, 96 hour incubation. P. falciparum luciferase reporter growth, 96 h. Potency, µM (top dose mostly 28.7 µM), inactives show at the highest dose activity change, negative = inhibition, hits mostly inhibitors. hit rate 6.9% among 320,000; further: potency means the concentration at half of the fitted maximal effect; on the % scale 0 is the no-effect control and ±100 the full control effect
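Parasite growth measured via integrated firefly luciferase reporter in P. falciparum. Infected erythrocytes at 2% hematocrit, 0.05% parasitemia final were treated 96 hours at 37 C under 5% CO2, and luminescence was read.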
Cycloheximide cs: Cycloheximide Counterscreen for Small Molecule Inhibitors of Shiga Toxin. cell reporter, cycloheximide protein synthesis inhibition counterscreen. max response, %. hit rate 12% among 300,000. AID 2314, 2010; in the data active means max response mostly above about 13%, no sharp cut-off; inactive means mostly below about 14%; further: read at 38.3 µM for the half of the compounds with a filed dose; 0% is about no effect
An asterisk follows results filed as active; [ ] = another dose, or the depositor's remark. Sampled rows, rich in hits. Any-hit rate of the full collection: about 20%. Unless noted, the call rests on the fitted dose curve; in most records, active means well fitted inhibition curve with a large enough effect; inconclusive means small, poorly fitted or top-dose-only effect, or another doubt; inactive means no such curve, though single readings can be large or run the other way.

`CCc1cc(=O)oc2c(C)c(OCC(=O)NCc3ccccn3)ccc12` gave HCMV antiviral 0.0, Shiga toxin inh -3.6, Pf growth 48h 16.1%, Pf growth 96h inconclusive and Cycloheximide cs -2.4.
For Cc1ccc(S(=O)(=O)/N=C(/c2ccccc2)N2CCOCC2)c(C)c1 the results were HCMV antiviral -16.3, Shiga toxin inh -4.5, Pf growth 48h -41.4%[1.15 µM], Pf growth 96h 5.86µM* and Cycloheximide cs -5.9.
O=C(Nc1ccccc1)c1ccc2snnc2c1 was read as HCMV antiviral -8.5, Shiga toxin inh 67.4*, Pf growth 48h 34.2%, Pf growth 96h -1.1% and Cycloheximide cs 25.0*.
For CCc1cc2c(SCC(=O)O)ncnc2s1 the results were HCMV antiviral -13.6, Shiga toxin inh -16.6, Pf growth 48h 3.7%, Pf growth 96h 7.7% and Cycloheximide cs 5.3.
Screening Cc1ccsc1/C=N/NC(=O)c1nnn(-c2nonc2N)c1-c1ccccc1 returned HCMV antiviral -21.1, Shiga toxin inh 27.7, Pf growth 48h -0.6%, Pf growth 96h 35.8% and Cycloheximide cs -5.1.
O=C(CSc1nnnn1-c1ccc(Cl)c(C(=O)O)c1)NC(c1ccccc1)c1ccccc1 was read as HCMV antiviral 0.0, Shiga toxin inh 10.3, Pf growth 48h inconclusive, Pf growth 96h 2.8% and Cycloheximide cs 3.5.
Screening O=C(NCc1cccnc1)Nc1cccc(NC(=O)NCc2cccnc2)c1 returned HCMV antiviral 11.2, Shiga toxin inh -13.4, Pf growth 48h -3.0% and Cycloheximide cs 2.1.
CCOC(CNC(=O)Cc1c(C)nc2c(-c3ccccc3)c(C)nn2c1C)OCC was read as HCMV antiviral -7.8, Shiga toxin inh 3.8, Pf growth 48h 40.9%, Pf growth 96h inconclusive and Cycloheximide cs -0.9.
For O=C(O)CCC(=O)Nc1nnc(C(F)(F)F)s1 the results were HCMV antiviral -13.8, Shiga toxin inh -2.0, Pf growth 48h 4.9%, Pf growth 96h 17.6% and Cycloheximide cs -3.3.
For Cc1ccc(C(=O)NCCc2nnc3ccc(NCc4ccc5c(c4)OCO5)nn23)cc1 the results were HCMV antiviral 42.4, Shiga toxin inh -10.9, Pf growth 48h inconclusive, Pf growth 96h inconclusive and Cycloheximide cs -2.3.
`Cn1cc(Br)cc1-c1ncc(Cc2c[nH]c(N)[n+]2C)o1` gave HCMV antiviral -19.5.
For COc1ccc(NC(=O)CN(C)S(=O)(=O)c2ccc3nc(C)sc3c2)cc1Cl the results were HCMV antiviral -68.6*.
`CC1COC(C)(CC(=O)NN2C(=O)c3ccccc3C2=O)O1` (stereo not given) gave HCMV antiviral -23.3, Shiga toxin inh -12.4, Pf growth 48h 28.3%, Pf growth 96h 2.62µM* and Cycloheximide cs -2.0.
Screening O=C(CSc1nnc(CNC(=O)c2c(F)cccc2F)o1)Nc1ccc2c(c1)OCCO2 returned HCMV antiviral -11.2, Shiga toxin inh -3.1, Pf growth 48h -5.5%, Pf growth 96h 12.7% and Cycloheximide cs 1.7.
`O=C(N/N=C1/SCC(=O)N1Cc1ccco1)c1ccccc1F` gave HCMV antiviral -2.6, Shiga toxin inh 17.1, Pf growth 48h 40.4%, Pf growth 96h 56.1% and Cycloheximide cs -6.9.
COc1cccc2sc(NC(=O)c3ccc(Br)s3)nc12 was read as HCMV antiviral 11.7, Shiga toxin inh 72.0, Pf growth 96h 22.4% and Cycloheximide cs 31.9*.
`COc1ccccc1CCNC(=O)c1nc(-c2cccs2)no1` gave HCMV antiviral 18.6, Shiga toxin inh 66.6*, Pf growth 48h 32.0%, Pf growth 96h 12.9% and Cycloheximide cs 29.2*.
For COc1cc(OC)cc(-c2nc3n(n2)C(c2ccccc2)C(C(N)=O)=C(C)N3)c1 (stereo not given) the results were HCMV antiviral -21.3.
COc1cc2[nH]c(=O)n(Cc3ccc(C(=O)N4CCN(c5cccc(C)c5C)CC4)cc3)c(=O)c2cc1OC was read as HCMV antiviral -107.9*.
`O=C(Nc1cc(F)ccc1F)c1cc2nc(-c3ccco3)cc(C(F)(F)Cl)n2n1` gave HCMV antiviral -5.0.
COc1ccc(CCNC(=O)C(=O)c2cn(CC(=O)N3CCCC3)c3ccccc23)cc1 was read as HCMV antiviral 22.6.
For CCOc1ccc(NC(=O)N2CCC(N3CCCCC3)CC2)cc1 the results were HCMV antiviral -10.9.
Cc1ccc(C(=O)NCc2ccc3c(c2)OCO3)cc1N1CCCC1=O was read as HCMV antiviral 9.7, Shiga toxin inh 19.3, Pf growth 96h -22.6% and Cycloheximide cs -2.0.
Screening Cc1ccc(NC(=O)c2ncc(Cl)c(Cl)c2Cl)cc1C returned HCMV antiviral 25.4, Shiga toxin inh 61.5, Pf growth 48h 283.3%, Pf growth 96h 125.4% and Cycloheximide cs 39.6*.
`CC(=O)c1ccc(NC(=O)CSc2ccc(-c3ccc4c(c3)OCO4)nn2)cc1` gave HCMV antiviral 11.5, Shiga toxin inh 2.5, Pf growth 48h 69.4%, Pf growth 96h 45.5% and Cycloheximide cs 21.5.
O=C(NC1CCN(Cc2ccccc2)CC1)c1cccc(S(=O)(=O)Nc2ccc(Br)cc2)c1 was read as HCMV antiviral -68.6*, Pf growth 48h 11.7µM* and Pf growth 96h inconclusive.
Screening C=CCN=c1scc(-c2ccc(F)cc2)n1/N=C/c1ccccn1 returned HCMV antiviral -85.3*, Shiga toxin inh 90.0*, Pf growth 48h inconclusive, Pf growth 96h inconclusive and Cycloheximide cs 19.3*.
Screening O=C(O)CSc1cc(NS(=O)(=O)c2cccc([N+](=O)[O-])c2)c2ccccc2c1O returned HCMV antiviral 0.0, Shiga toxin inh 10.9, Pf growth 48h 10.4µM*, Pf growth 96h inconclusive and Cycloheximide cs 12.9*.
COC(=O)c1cn[nH]c1NC(=S)Nc1ccc(C)cc1Cl was read as HCMV antiviral 12.6, Shiga toxin inh 74.5*, Pf growth 48h 121.4%, Pf growth 96h inactive and Cycloheximide cs 27.2*.
`NC(=O)C1CCN(c2nc(-c3cccs3)cs2)CC1` gave Pf growth 48h 16.4% and Pf growth 96h 8.3%.
`COC(=O)C(Cc1ccccc1)NC(=O)C(CC(C)C)NC(=O)OC(C)(C)C` (stereo not given) gave HCMV antiviral 8.9, Shiga toxin inh -6.3, Pf growth 48h -1.3%, Pf growth 96h 24.4% and Cycloheximide cs -2.4.
Screening CN(CC(=O)Nc1cccc(F)c1)C(=O)c1cccc(S(=O)(=O)N2CCN(c3ccccc3)CC2)c1 returned HCMV antiviral -76.7*, Shiga toxin inh -3.4, Pf growth 48h 2.1%, Pf growth 96h -11.5% and Cycloheximide cs 1.1.
For N#C/C(=C\c1cn(Cc2ccc(F)cc2)c2ccccc12)C(=O)NCc1ccco1 the results were HCMV antiviral 45.5, Shiga toxin inh -10.6, Pf growth 48h 17.1%, Pf growth 96h inconclusive and Cycloheximide cs -2.0.
Screening O=C(/C=C/c1ccco1)NC(=S)Nc1ccccn1 returned HCMV antiviral 35.2, Shiga toxin inh 108.6*, Pf growth 48h 88.4% and Cycloheximide cs 56.2*.
For O=C(COc1ccc(Cl)cc1Cl)NCCCn1ccnc1 the results were HCMV antiviral -5.2, Shiga toxin inh 34.1, Pf growth 48h 6.57µM* and Cycloheximide cs 8.3.
